ALDH1A1 inh – blocks purified human ALDH1A1 activity. AID 1030. Purified ALDH1A1, NADH fluorescence, propionaldehyde substrate. 220,000 compounds, 7.3% hits. Potency, µM (series often up to 75.3 µM), for inactives: at the highest dose activity, negative = inhibition, usual class: inhibitors; active = well fitted inhibition curve with a large enough effect, not every such curve was filed as active; inconclusive = small, poorly fitted or top-dose-only effect, or another doubt; inactive = no such curve, though single readings can be large or run the other way;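 also: plate controls were no enzyme wells and a reference inhibitor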
NPSR antagonist – neuropeptide S receptor (human) antagonism, cAMP. AID 1461. Q6W5P4. Potency, µM (doses to about 38.3 µM), without a hit: at the top dose activity change, negative = inhibition, usual class: inhibitors. 220,000 compounds, 1% hits. CHO-NPSR cells, cAMP TR-FRET, antagonist mode; also: nearly all actives have a fitted effect of over 50% in size
Tau fluor counter – counter-screen for tau fibril formation inhibitors | 280,000 compounds, 0.93% hits | tau K18 P301L Alexa594 fluorescence, heparin fibrillization | Potency, µM (doses to about 57.7 µM), for the others: top-dose activity change, negative = decrease | AID 1463; also: nearly all actives have a fitted effect of over 55% in size
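Human K18 P301L tau (15 uM unlabeled plus 0.24 uM Alexa 594-labeled, final) in 100 mM sodium acetate pH 7 was mixed with compound and 20 uM heparin and incubated 6 hr at 37 C.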
HPGD inh – blocks human HPGD enzyme activity; purified HPGD, NADH fluorescence kinetic, PGE2 substrate; Potency, µM, for the others: top-dose activity change, negative = inhibition, most hits filed as inhibitors; 150,000 compounds, 4.3% hits; AID 894; active = well fitted inhibition curve with a large enough effect, not every such curve was filed as active; inconclusive = small, poorly fitted or top-dose-only effect, or another doubt; inactive = no such curve, though single readings can be large or run the other way
Target sequence (P15428 whole entry, looked up): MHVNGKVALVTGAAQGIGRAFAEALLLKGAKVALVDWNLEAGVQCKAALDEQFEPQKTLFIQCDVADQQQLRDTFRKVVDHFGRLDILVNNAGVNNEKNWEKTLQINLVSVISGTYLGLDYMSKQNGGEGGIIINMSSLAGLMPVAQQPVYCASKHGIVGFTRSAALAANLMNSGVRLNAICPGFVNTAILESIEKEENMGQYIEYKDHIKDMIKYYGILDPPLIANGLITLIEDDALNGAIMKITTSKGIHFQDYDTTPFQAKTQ
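NADH formation kinetics: reaction with 30 uM PGE2 and 1 mM NAD+ (final), 20 nM enzyme, Tris-HCl pH 8 with Tween 20, after 15 min compound preincubation at room temperature. Fluorescence change, last versus first of five reads.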
Tau ThT inhib – inhibitors of human tau fibril formation, thioflavin T binding; 270,000 compounds, 2.1% hits; P10636; Potency, µM (doses to about 57.4 µM), for the others: at the highest dose activity, negative = inhibition, most hits filed as inhibitors; recombinant tau K18 P301L, heparin-induced fibrillization, ThT fluorescence; also: nearly all actives have a fitted effect of over 55% in size
Target sequence (P10636 561-689 P618L limits assumed): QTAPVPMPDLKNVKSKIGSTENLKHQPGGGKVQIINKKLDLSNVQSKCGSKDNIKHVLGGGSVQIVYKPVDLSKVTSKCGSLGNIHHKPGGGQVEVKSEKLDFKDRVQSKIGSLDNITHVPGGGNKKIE
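Fibril formation assay: tau K18 P301L at 15 uM with trace Alexa 594 label, heparin inducer 20 uM, pH 7 sodium acetate buffer, 37 C for 6 hr; endpoint ThT signal.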
Tau fibril FP – tau fibrillization inhibition (FP). P10636. K18 P301L tau heparin fibrillization, Alexa594 FP, 6 h. Potency, µM (titrated, usually from 57.7 µM), without a hit: top-dose activity, negative = inhibition, actives largely listed as inhibitors. 280,000 compounds, 0.39% hits. AID 1468; also: nearly all actives have a fitted effect of over 55% in size
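FP of Alexa 594-tau after heparin (20 uM) induction. Substrate: human K18 P301L, 15 uM unlabeled, 0.24 uM labeled. Buffer 100 mM sodium acetate pH 7. 6 hr, 37 C.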
* = called active by the depositor; [ ] = dose if it differs, or a comment. Most compounds without a hit are left out; they make up all but 9.5% or so of the library. Unless noted, calls follow the shape of the dose curve; as a rule, active = well fitted curve in the direction sought with a large enough effect; inconclusive = small, poorly fitted or top-dose-only effect, or another doubt; inactive = no such curve, though single readings can be large; an effect the other way counts as inactive or inconclusive. Unless noted, % is scaled to controls: 0 for no effect and ±100 for the full control effect; potency is read from the fitted curve at half-maximal effect.

For COc1cccc(NC(=O)NC(C)C2CC3CCC2C3)c1 (stereo not drawn) the results were ALDH1A1 inh 5.01µM*, NPSR antagonist -17.4%, Tau fluor counter -21.7%, Tau ThT inhib -5.2% and Tau fibril FP -2.8%.
Screening CCOC(=O)c1ccc(Nc2ncccc2[N+](=O)[O-])cc1 returned ALDH1A1 inh 6.1%, NPSR antagonist 5.8%, Tau fluor counter -29.5%, Tau ThT inhib 2.24µM* and Tau fibril FP -2.9%.
O=C(CN(Cc1ccc2c(c1)OCO2)C(=O)CNS(=O)(=O)c1ccccc1)NCc1ccco1 was read as ALDH1A1 inh 4.47µM*, NPSR antagonist -10.9%[46.1 µM], Tau fluor counter -5.7%, HPGD inh -8.7%, Tau ThT inhib -0.8% and Tau fibril FP -1.4%.
Cc1ccc(-c2noc(-c3nnn(CC(=O)Nc4cc(C)cc(C)c4)c3N)n2)cc1 was read as Tau fluor counter 9.7%, Tau ThT inhib 12.9% and Tau fibril FP -9.9%.
`CC(=O)Nc1ccc(C(=O)Nc2nc(-c3cccnc3)cs2)cc1` gave ALDH1A1 inh 10µM*, NPSR antagonist 5.5%, Tau fluor counter -7.0%, Tau ThT inhib -0.9% and Tau fibril FP -7.1%.
Screening O=C(c1ccc(C#CC2(O)CCCCC2)cc1)N1CCOCC1 returned ALDH1A1 inh -11.3%, NPSR antagonist -2.1%[46.1 µM], Tau fluor counter 9.1%, HPGD inh 14.1µM*, Tau ThT inhib 1.8% and Tau fibril FP 4.7%.
Screening O=C(COC(=O)c1ccc(Br)cc1)NCCC1=CCCCC1 returned ALDH1A1 inh 3.8%, NPSR antagonist 7.9%, Tau fluor counter -12.1%, Tau ThT inhib -11.2% and Tau fibril FP -4.6%.
For C=CC[C@@H]1C=C[C@H](O/N=C(\C)CCN2CCc3nc(-c4ccccc4)c(-c4ccccc4)cc3C2)[C@H](CO)O1 the results were ALDH1A1 inh 14.7%[13.5 µM], Tau fluor counter -0.1%[11.6 µM], Tau ThT inhib -6.1%[11.5 µM] and Tau fibril FP 0.4%[11.6 µM].
COc1ccc(N(CC(O)Cn2cnc3ccccc32)S(=O)(=O)c2ccc(C)cc2)cc1 (stereo not drawn) was read as ALDH1A1 inh inconclusive, NPSR antagonist 2.1%, Tau fluor counter -12.1%, HPGD inh -8.2%, Tau ThT inhib -9.9% and Tau fibril FP -3.6%.
For CCOc1cc(/C=N/n2cnnc2)ccc1OS(=O)(=O)c1ccccc1 the results were ALDH1A1 inh 12.6µM*, NPSR antagonist -8.4%, Tau fluor counter -6.2%, Tau ThT inhib -7.2% and Tau fibril FP -0.7%.
For COc1cc(/C=N/N2C(=O)C3C4C=CC(CC4)C3C2=O)ccc1O (stereo not drawn) the results were ALDH1A1 inh 14.1µM*, NPSR antagonist -33.4%, Tau fluor counter -6.2%, Tau ThT inhib 4.3% and Tau fibril FP -1.5%.
CCN(C(=O)Cn1nc(Cc2cccnc2)c2ccccc2c1=O)c1cc(C)ccc1C was read as Tau fluor counter -4.2%, Tau ThT inhib -5.1% and Tau fibril FP 5.4%.
For CCN(CC)S(=O)(=O)c1ccc(N2CCOCC2)c(NC(=O)c2cccc3ccccc23)c1 the results were ALDH1A1 inh 12.6µM*, NPSR antagonist -25.1%, Tau fluor counter -23.7%, HPGD inh -18.2%, Tau ThT inhib -8.0% and Tau fibril FP -1.4%.
Screening O=C(/C=C\Nc1ccc2c(c1)OCO2)c1ccc2c(c1)OCO2 returned ALDH1A1 inh 6.4%, NPSR antagonist 2.7%, Tau fluor counter -17.1%, Tau ThT inhib inconclusive and Tau fibril FP 8.0%.
Cc1c(Cl)cccc1NS(=O)(=O)c1ccc2[nH]cc(C(=O)NC3CCCC3)c(=O)c2c1 was read as Tau fluor counter inconclusive, Tau ThT inhib 11.0% and Tau fibril FP 14.1µM*.
`O=C(Nc1nnc(-c2ccco2)o1)c1ccc(S(=O)(=O)N2CCCC2)cc1` gave ALDH1A1 inh 35.5µM*, NPSR antagonist -21.8%, Tau fluor counter -8.3%, Tau ThT inhib -4.8% and Tau fibril FP -4.6%.
Cc1[nH]nc2c1C(c1ccco1)C(C#N)=C(N)O2 (stereo not drawn) was read as ALDH1A1 inh 2.1%, NPSR antagonist 15.7%, Tau fluor counter -0.6%, Tau ThT inhib -8.2% and Tau fibril FP 5.9%.
Screening Cc1onc(-c2c(F)cccc2Cl)c1C(=O)OCC(=O)c1c[nH]c2ccccc12 returned NPSR antagonist -41.6%, Tau fluor counter 17.8µM*[quencher], Tau ThT inhib -3.3% and Tau fibril FP 17.8µM*.
`Cc1cc2c(=O)oc(-c3ccccc3Br)nc2s1` gave NPSR antagonist -33.0%, Tau fluor counter -23.0%, Tau ThT inhib inconclusive and Tau fibril FP -4.3%.
Screening Cc1cc(C)c(Cn2c(=O)n(Cc3ccccc3)c(=O)c3c(C)c(C)sc32)c(C)c1 returned Tau fluor counter -7.9%, Tau ThT inhib -6.1% and Tau fibril FP -1.0%.
CCc1ccc(NC(=O)C(C)n2nnc3sc(-c4ccccc4)cc3c2=O)cc1 (stereo not drawn) was read as Tau fluor counter -17.2%, Tau ThT inhib 28.2µM* and Tau fibril FP inconclusive.
Screening COc1cc(/C=C/c2ccc3c(Br)cc(Br)c(O)c3n2)ccc1O returned ALDH1A1 inh -2.2%, NPSR antagonist 35.6%, Tau fluor counter 5.01µM*[quencher], Tau ThT inhib 3.55µM* and Tau fibril FP 1.1%.
For CCCc1[nH]nc2c1C(c1ccc(OC)cc1OC)C(C#N)=C(N)O2 (stereo not drawn) the results were ALDH1A1 inh inconclusive, NPSR antagonist 19.9%[46.1 µM], Tau fluor counter -0.8%, HPGD inh -5.8%, Tau ThT inhib -12.7% and Tau fibril FP 9.2%.
Screening CC(C)Oc1ccc(C(=O)NCC(c2ccc(N(C)C)cc2)N2CCc3ccccc32)cc1 (stereo not drawn) returned Tau fluor counter inconclusive, Tau ThT inhib inconclusive and Tau fibril FP -1.4%.
O=C(CCl)Nc1ccc2c(c1)OCO2 was read as ALDH1A1 inh 1.58µM*, NPSR antagonist 12.3%, Tau fluor counter -15.6%, Tau ThT inhib -12.5% and Tau fibril FP 3.5%.
For COc1ccc(C(CNC(=O)c2cccc([N+](=O)[O-])c2)N2CCOCC2)cc1 (stereo not drawn) the results were Tau fluor counter -13.0%, Tau ThT inhib -5.0% and Tau fibril FP -0.2%.
For COc1ccc(CNC(=O)C(C#N)c2nc3ccccc3nc2N2CCCC2)cc1 (stereo not drawn) the results were ALDH1A1 inh inconclusive, NPSR antagonist -6.0%[46.1 µM], Tau fluor counter -29.1%, HPGD inh -17.9%, Tau ThT inhib -2.0% and Tau fibril FP -13.2%.
`CN(C)C=Nc1ccccc1C1C=NNC1=O` (stereo not drawn) gave NPSR antagonist -0.2%, Tau fluor counter -28.6%, Tau ThT inhib 11.2µM* and Tau fibril FP -6.6%.

Bioassay records from PubChem.
